Laboratory results as given in PubChem BioAssay (NCATS).
Where “and” joins values, the source holds several entries; their conditions need not be identical. Identical values can stand only once. Results filed as inconclusive are left out. Where a call stands in place of a potency, no number is given. A number with no mark means an inactive call. Calls of active or inactive are those of the source. Unless noted, calls follow the shape of the dose curve; as a rule, active = well fitted curve in the direction sought with a large enough effect in the repeat runs; inconclusive = weak or mixed curves; inactive = no such curve, though single readings can be large; an effect the other way counts as inactive or inconclusive.

Legend:
[1] = target: Cytochrome P450 2D6 (Homo sapiens) (UniProt P10635); assay: Cytochrome P450 family 2 subfamily D member 6 (CYP2D6) small molecule antagonists: luciferase biochemical (cell-free) qHTS assay (AID 1645840); also: nearly all actives have a fitted effect of over 55% in size; also: potency is read from the fitted curve at half-maximal effect
Sequence of Cytochrome P450 2D6 (Homo sapiens) (P10635 whole entry, looked up): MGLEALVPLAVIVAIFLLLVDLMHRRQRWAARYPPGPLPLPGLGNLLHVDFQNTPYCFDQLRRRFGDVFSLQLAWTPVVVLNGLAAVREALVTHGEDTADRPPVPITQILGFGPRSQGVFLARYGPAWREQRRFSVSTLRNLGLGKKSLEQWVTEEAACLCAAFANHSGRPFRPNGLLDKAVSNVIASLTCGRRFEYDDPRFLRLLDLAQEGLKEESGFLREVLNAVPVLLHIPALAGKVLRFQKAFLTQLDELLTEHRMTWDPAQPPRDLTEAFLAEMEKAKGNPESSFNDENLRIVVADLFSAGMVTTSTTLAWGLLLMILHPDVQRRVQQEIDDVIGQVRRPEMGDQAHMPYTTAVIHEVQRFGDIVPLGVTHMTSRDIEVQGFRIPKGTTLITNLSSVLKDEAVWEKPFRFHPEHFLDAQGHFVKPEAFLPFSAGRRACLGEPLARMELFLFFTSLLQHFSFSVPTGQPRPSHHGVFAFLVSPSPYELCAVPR
Summary of the method: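 P450-Glo CYP2D6 system: proluciferin substrate converted by enzyme to luciferin, read by luminescence proportional to activity. Enzyme-substrate mix with compound 10 min at room temperature, then NADPH regeneration 1 h before detection reagent.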

[2] = target: Cytochrome P450 2C9 (Homo sapiens) (UniProt P11712); assay: Cytochrome P450 family 2 subfamily C member 9 (CYP2C9) small molecule antagonists: luciferase biochemical (cell-free) qHTS assay (AID 1645842); also: nearly all actives have a fitted effect of over 55% in size; also: potency is read from the fitted curve at half-maximal effect
Sequence of Cytochrome P450 2C9 (Homo sapiens) (P11712 whole entry, looked up): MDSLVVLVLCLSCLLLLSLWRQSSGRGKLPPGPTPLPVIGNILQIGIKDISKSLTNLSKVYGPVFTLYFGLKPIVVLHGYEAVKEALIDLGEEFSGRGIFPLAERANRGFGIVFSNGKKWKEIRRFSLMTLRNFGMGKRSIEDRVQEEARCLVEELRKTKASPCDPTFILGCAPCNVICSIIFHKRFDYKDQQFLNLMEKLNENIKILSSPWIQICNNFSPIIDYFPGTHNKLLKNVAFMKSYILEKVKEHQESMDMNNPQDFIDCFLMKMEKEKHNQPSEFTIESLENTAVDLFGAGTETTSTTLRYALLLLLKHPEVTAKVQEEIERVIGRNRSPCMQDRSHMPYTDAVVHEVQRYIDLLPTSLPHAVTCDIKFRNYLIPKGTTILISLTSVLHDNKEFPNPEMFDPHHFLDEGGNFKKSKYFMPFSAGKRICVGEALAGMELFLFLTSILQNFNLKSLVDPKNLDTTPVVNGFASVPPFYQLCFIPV
Summary of the method: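 P450-Glo CYP2C9 system: proluciferin substrate with enzyme in mix containing 0.4% BSA, 10 min at room temperature, then NADPH regeneration solution added and incubated 1 h at 37C. Detection reagent stopped reaction; luminescence read after 20 min as RLU.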

[3] = Primary qHTS for inhibitors of nuclear receptor binding SET domain protein 2 (NSD2) in an isogenic RCH-ACV NSD2 p.E1099K mutant (9B) (AID 1645876; active = well fitted curve in the direction sought with a large enough effect; an effect the other way counts as inactive or inconclusive; also: nearly all actives have a fitted effect of over 70% in size; also: potency is read from the fitted curve at half-maximal effect)
[4] = A High-Content qHTS Against Drug Library for the Identification of Small Molecules that Inhibit DYT1 Early Onset Primary Dystonia-Associated Cell Pathology (AID 1645839; calls by dose curve; also: series mostly up to about 46 µM)
Summary of the method: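 High-content imaging quantified EGFP-TorsinA mislocalization in HEK293-derived cells inducibly expressing DYT1 mutant torsinA, after 48 h exposure to compound given together with tetracycline induction. Cell count served as a toxicity channel alongside %pathology.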

[5] = Primary qHTS for inhibitors of nuclear receptor binding SET domain protein 2 (NSD2) in an RCH-ACV wild type WT cells (2C) (AID 1645877; active = well fitted curve in the direction sought with a large enough effect; an effect the other way counts as inactive or inconclusive; also: nearly all actives have a fitted effect of over 70% in size; also: potency is read from the fitted curve at half-maximal effect)
[6] = NCATS anti-infectives library activity on HEK293 viability as a counter-qHTS vs the C. elegans viability qHTS (AID 1745854; active = well fitted curve in the direction sought with a large enough effect; an effect the other way counts as inactive or inconclusive;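 also: HEK293 cells exposed to compounds for 24 hr before the viability read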)
Summary of the method: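 Counter-screen for cytotoxicity: HEK293, 24 hr, 37C, compounds up to 41.7 uM final (a dilution series, 1:5). Readout CellTiter-Glo luminescence, 10 min RT. Digitonin control, […] uM final.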

[7] = target: Papain (Carica papaya) (UniProt P00784); assay: Primary qHTS assay for inhibitors of the protease papain (AID 1645873; active = well fitted curve in the direction sought with a large enough effect; an effect the other way counts as inactive or inconclusive;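 also: papain turnover of Z-FR-AMC read as the AMC fluorescence gain over 10 min; series mostly up to about 50 µM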)
Sequence of Papain (Carica papaya) (P00784 whole entry, looked up): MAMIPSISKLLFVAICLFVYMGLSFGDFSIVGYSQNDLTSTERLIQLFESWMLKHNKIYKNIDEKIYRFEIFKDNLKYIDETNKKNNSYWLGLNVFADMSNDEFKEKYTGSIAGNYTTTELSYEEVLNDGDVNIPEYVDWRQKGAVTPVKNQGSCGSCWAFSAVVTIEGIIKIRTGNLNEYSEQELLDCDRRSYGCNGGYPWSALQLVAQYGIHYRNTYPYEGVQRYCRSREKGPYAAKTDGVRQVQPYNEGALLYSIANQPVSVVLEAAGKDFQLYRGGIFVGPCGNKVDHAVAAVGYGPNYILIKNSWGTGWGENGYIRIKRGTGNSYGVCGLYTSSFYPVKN

O=C1[C@H](CC[C@H](O)c2ccc(F)cc2)[C@@H](c2ccc(O)cc2)N1c1ccc(F)cc1
Potency [1]: 15.5 µM (active) and 9.52 µM (active)
Potency [2]: 6.92 µM (active) and 9.52 µM (active)
Potency [3]: 23 µM (active)

Nc1nc(Cl)nc2c1ncn2[C@@H]1O[C@H](CO)[C@@H](O)[C@@H]1F
Potency [1]: inactive
Potency [2]: inactive
Potency [3]: 10.6 nM (active) and 52.5 nM (active)

CC(=O)NO
Potency [4]: inactive
Potency [2]: inactive
Potency [3]: inactive

Nc1ccc(S(=O)(=O)Nc2cnc3ccccc3n2)cc1
Potency [1]: inactive
Potency [2]: 15.5 µM (active)
Potency [3]: inactive
Potency [5]: inactive

CCCCCCCCCCC[C@@H](C[C@@H]1OC(=O)[C@H]1CCCCCC)OC(=O)[C@H](CC(C)C)NC=O
Potency [1]: inactive
Potency [2]: 2.75 µM (active)
Potency [3]: inactive
outcome [6]: inactive

O=C(Nc1ccccc1)OCC(CN1CCCCC1)OC(=O)Nc1ccccc1 (stereo unspecified)
Potency [1]: 0.155 µM (active)
Potency [2]: 13.8 µM (active)
outcome [6]: inactive

C[C@@]12C(=O)OC(=O)[C@]1(C)C1CCC2O1
Potency [1]: inactive
Potency [2]: inactive
Potency [3]: 2.99 µM (active)
Potency [5]: 2.66 µM (active)

CCO[C@@H]1O[C@H](C(COCc2ccccc2)OCc2ccccc2)[C@H](OCc2ccccc2)[C@H]1O (stereo partly specified)
Potency [1]: 11 µM (active)
Potency [2]: 3.09 µM (active)
Potency [3]: 23.7 µM (active)
Potency [5]: 21.1 µM (active)

Cc1ccc2c(Br)cc(Br)c(O)c2n1
Potency [1]: inactive
Potency [2]: inactive
Potency [3]: 7.5 µM (active)
Potency [5]: 2.37 µM (active)

CN(C)CCOC(c1ccc(Cl)cc1)c1ccccn1 (stereo unspecified)
Potency [1]: 15.5 µM (active)
Potency [2]: inactive

COC(=O)C(c1ccccc1Cl)N1CCc2sccc2C1 (stereo unspecified)
Potency [4]: inactive
Potency [1]: 17.4 µM (active)
Potency [3]: inactive
Potency [5]: inactive

CC(C)Nc1cccnc1N1CCN(C(=O)c2cc3cc(NS(C)(=O)=O)ccc3[nH]2)CC1
Potency [4]: inactive
Potency [1]: 6.92 µM (active)
Potency [2]: 1.95 µM (active)
outcome [6]: inactive

O=C(N/N=C/c1ccc([N+](=O)[O-])o1)c1ccc(O)cc1
Potency [1]: 3.89 µM (active)
Potency [3]: 5.96 µM (active)
Potency [5]: 8.41 µM (active)

CC(C)(C)NC[C@H](O)COc1nsnc1N1CCOCC1
Potency [4]: inactive
Potency [2]: inactive
outcome [7]: inactive
Potency [3]: inactive
Potency [5]: inactive

O=C(O)C(Cc1cc(I)c(O)c(I)c1)c1ccccc1 (stereo unspecified)
Potency [1]: inactive
Potency [2]: 15.1 µM (active) and 11 µM (active)
Potency [3]: inactive

CC(C(=O)O)c1cccc(Oc2ccccc2)c1 (stereo unspecified)
Potency [4]: inactive
Potency [1]: inactive
Potency [3]: inactive
Potency [5]: inactive

Oc1ccccc1C=NCc1ccccc1
Potency [4]: inactive
Potency [2]: inactive
Potency [3]: inactive
Potency [5]: inactive

CCC(Cc1c(I)cc(I)c(N)c1I)C(=O)O (stereo unspecified)
Potency [4]: inactive
Potency [1]: 15.5 µM (active)
Potency [3]: inactive
Potency [5]: inactive

O=C(CN1CCN(Cc2ccc3c(c2)OCO3)CC1)N1c2ccccc2Sc2ccccc21
Potency [1]: 0.195 µM (active)
Potency [2]: 7.76 µM (active)
Potency [3]: inactive

C=C[C@H]1CN2CC[C@H]1C[C@H]2[C@H](O)c1ccnc2ccc(OC)cc12
Potency [4]: inactive
Potency [2]: inactive

NC(N)=NCc1cccc(I)c1
outcome [7]: inactive
